The text below walks through data of PubChem BioAssay (NCI).

Common to all, as to assay: NCI-60 one-dose screen, 48 h (100 = growth as untreated, 0 = no growth, -100 = all killed)
The subject of one assay is HT29 colon. Particulars: 10 µM unless noted.
For a further assay, the system named is SNB-75 CNS. The conditions noted are these: 10 µM unless noted.
A further assay concerns SNB-19 CNS. The conditions noted are these: 10 µM unless noted.
Another assay concerns U251 CNS. Particulars: 10 µM unless noted.
A further assay relates to PC-3 prostate. Particulars: 10 µM unless noted.
The next assay relates to SK-MEL-5 melanoma. Particulars: 10 µM unless noted.
The next assay deals with UACC-62 melanoma.
The subject of another assay is LOX IMVI melanoma. The conditions noted are these: 10 µM unless noted.
The test system of another assay is SK-MEL-28 melanoma. Particulars: 10 µM unless noted.
The test system of a further assay is SK-MEL-2 melanoma. The conditions noted are these: 10 µM unless noted.
A further assay deals with EKVX NSCLC. Particulars: 10 µM unless noted.
The subject of a further assay is SN12C renal. Particulars: 10 µM unless noted.
Another assay relates to UO-31 renal. Particulars: 10 µM unless noted.
For another assay, the system named is TK-10 renal.
The test system of another assay is ACHN renal. The conditions noted are these: 10 µM unless noted.
A further assay deals with CAKI-1 renal. Particulars: 10 µM unless noted.
A further assay has as its system A498 renal. Particulars: 10 µM unless noted.
Another assay has as its system CCRF-CEM leukemia. Particulars: 10 µM unless noted.
The test system of a further assay is MOLT-4 leukemia. Particulars: 10 µM unless noted.
The next assay has as its system SR leukemia. Particulars: 10 µM unless noted.

Values joined by “and” are separate entries in the source; they are usually repeats but may differ in a detail not shown here. Equal values may be shown once. This is part of a sample that, as a whole, favours compounds with a hit. Of some 83,000 tested, about 20% had one in any assay.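 The endpoint reported here, percent growth, reads 100 for growth as untreated, 0 for no net growth and -100 for all cells dead.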 A number with no mark means an inactive call. Active and inactive are the calls of the source. How the source made its calls: active means growth percent below 10; inactive means the rest.

On to `OC(Cc1cccnc1)c1ccccc1` (stereo not given), for which the growth in the assay on HT29 colon is 106%; in the assay with SNB-75 CNS, 99.7%; with SNB-19 CNS it was 98.9%; with U251 CNS it was 98.1%; with PC-3 prostate it was 101%; in the assay on SK-MEL-5 melanoma it was 102%. Besides, the growth in the assay on UACC-62 melanoma (10 µM unless noted) was 97.4%; in the assay on LOX IMVI melanoma it was 101%; with SK-MEL-28 melanoma, 108%; in the assay on SK-MEL-2 melanoma, 102%; in the assay on EKVX NSCLC, 113%; in the assay with SN12C renal, 99.3%. Besides, the growth in the assay with UO-31 renal is 93.3%; in the assay on TK-10 renal (10 µM unless noted), 109%; in the assay on ACHN renal, 101%; with CAKI-1 renal, 119%; with A498 renal it was 86.5%; with CCRF-CEM leukemia it was 80.2%. Also, the growth with MOLT-4 leukemia is 94.3%; in the assay with SR leukemia, 92.6%.

`CCCCCCCC/C=C/CCCCCCCC1=NC(C)(C)CN1CC(C)O` (stereo not given): the growth with HT29 colon is -64.8% (active); with SNB-75 CNS, 32%; in the assay on SNB-19 CNS, 72.3%; in the assay on U251 CNS it was -17% (active); in the assay on PC-3 prostate, 42%; in the assay on SK-MEL-5 melanoma, 53.3%. Further, the growth is 3.95% (active) with UACC-62 melanoma (10 µM unless noted); -99.4% (active) with LOX IMVI melanoma; 53.2% in the assay with SK-MEL-28 melanoma; 33% in the assay with SK-MEL-2 melanoma; 71.2% in the assay on EKVX NSCLC; 54.9% in the assay on SN12C renal. Besides, the growth in the assay with UO-31 renal is -73.9% (active); in the assay with TK-10 renal (10 µM unless noted) it was 82.8%; with ACHN renal it was 28%; in the assay on CAKI-1 renal, 62%; in the assay on A498 renal, 76.9%; in the assay with CCRF-CEM leukemia, -37.9% (active).

Turning to `c1ccc2c(c1)[nH]c1c2cc[n+]2cc3c(cc12)CCCC3`, the growth in the assay on HT29 colon is 18.5%; with SNB-75 CNS it was 77.3%; with SNB-19 CNS, 35.1%; with U251 CNS it was 16.3%; in the assay with PC-3 prostate, 22.8%; with SK-MEL-5 melanoma it was 18.3%. Further, the growth in the assay with UACC-62 melanoma (10 µM) is 29.6%; in the assay on UACC-62 melanoma (100 µM) it was -23.2% (active) and -48.3% (active); in the assay with LOX IMVI melanoma, 19.5%; in the assay on SK-MEL-28 melanoma it was 32.7%; in the assay on SK-MEL-2 melanoma, -8.25% (active); with SN12C renal, 24.5%. Also, the growth with UO-31 renal was 82.1%; in the assay with TK-10 renal (10 µM) it was 69.2%; in the assay with TK-10 renal (100 µM) it was -97.9% (active) and -92.5% (active); in the assay with ACHN renal, 66.2%; in the assay with A498 renal, 97.3%; in the assay on CCRF-CEM leukemia, 1.33% (active). Moreover, the values for the growth in the assay with MOLT-4 leukemia and in the assay with SR leukemia were 2.41% (active) and 10.6%, respectively.

Turning to `Cn1cc(-c2nc(-c3c[nH]c4ncc(F)cc34)cs2)c2cccnc21`, the growth with HT29 colon was 112%; in the assay on SNB-75 CNS, 101%; in the assay with SNB-19 CNS, 108%; in the assay on U251 CNS it was 98.6%; in the assay with PC-3 prostate it was 104%; in the assay on SK-MEL-5 melanoma, 97.9%. Besides, the growth in the assay on UACC-62 melanoma (10 µM unless noted) is 89.1%; in the assay on LOX IMVI melanoma, 98%; in the assay on SK-MEL-28 melanoma, 111%; in the assay with SK-MEL-2 melanoma, 120%; with EKVX NSCLC it was 84.3%; in the assay on SN12C renal, 101%. Also, the growth was 100% with UO-31 renal; 124% in the assay on TK-10 renal (10 µM unless noted); 93.7% in the assay on ACHN renal; 92.5% with CAKI-1 renal; 109% in the assay with A498 renal; 102% in the assay with CCRF-CEM leukemia. Besides, the growth in the assay on MOLT-4 leukemia is 101%.

Turning to `Cn1cc(-c2nc(-c3c[nH]c4ncccc34)cs2)c2cccnc21`, the growth in the assay on HT29 colon is 73.1%; in the assay on SNB-75 CNS, 47.1%; in the assay on SNB-19 CNS, 82.5%; in the assay with U251 CNS, 71.6%; in the assay on PC-3 prostate it was 76.6%; with SK-MEL-5 melanoma, 57.8%. For the same compound, the growth in the assay with UACC-62 melanoma (10 µM unless noted) was 58.6%; in the assay with LOX IMVI melanoma, 54.3%; with SK-MEL-28 melanoma, 90.6%; with SK-MEL-2 melanoma, 52.7%; in the assay on EKVX NSCLC, 50.5%; with SN12C renal, 84.4%. Besides, the growth with UO-31 renal was 52.9%; with TK-10 renal (10 µM unless noted) it was 31%; in the assay with ACHN renal, 41.4%; with CAKI-1 renal, 28.3%; with A498 renal, 50.1%; with CCRF-CEM leukemia, 65.3%. The growth in the assay with MOLT-4 leukemia is 69.3%.

For `COC(=O)[C@]1(CCSC)N[C@H](c2cn(-c3ccccc3)nc2C)[C@@H]2C(=O)N(c3ccc(C)cc3)C(=O)[C@@H]21`, the growth with HT29 colon is 99.7%; in the assay on SNB-75 CNS, 93.3%; with SNB-19 CNS, 97.8%; in the assay with U251 CNS, 95.7%; with PC-3 prostate, 98.1%; with SK-MEL-5 melanoma, 115%. Besides, the growth was 102% in the assay on UACC-62 melanoma (10 µM unless noted); 97.9% in the assay on LOX IMVI melanoma; 109% in the assay on SK-MEL-28 melanoma; 101% in the assay on SK-MEL-2 melanoma; 106% in the assay on EKVX NSCLC; 101% with SN12C renal. Also, the growth was 77.5% with UO-31 renal; 104% with TK-10 renal (10 µM unless noted); 90.7% in the assay on ACHN renal; 93.9% with CAKI-1 renal; 77.2% in the assay on A498 renal.

Take `Cc1nn(-c2ccccc2)c2nc(Cl)c(/C=C/C(=O)c3ccccc3)c(-c3ccccc3)c12`: the growth with HT29 colon is 103%; with SNB-75 CNS, 89.4%; with SNB-19 CNS, 98.9%; in the assay on U251 CNS it was 104%; in the assay with PC-3 prostate, 101%; in the assay with SK-MEL-5 melanoma it was 96.3%. Moreover, the growth with UACC-62 melanoma (10 µM unless noted) was 102%; in the assay with LOX IMVI melanoma it was 96.1%; in the assay on SK-MEL-28 melanoma it was 109%; with SK-MEL-2 melanoma it was 96.4%; in the assay with EKVX NSCLC, 107%; with SN12C renal it was 102%. Further, the growth was 82.4% in the assay on UO-31 renal; 121% in the assay on TK-10 renal (10 µM unless noted); 104% in the assay with ACHN renal; 97.8% in the assay with CAKI-1 renal; 112% with A498 renal.

As to `Nc1nc2ncc(CCNc3ccc(C(=O)NC(CCC(=O)O)C(=O)O)cc3)nc2c(=O)[nH]1` (stereo not given), the growth was 109% with HT29 colon; 81.3% with SNB-75 CNS; 111% in the assay with SNB-19 CNS; 100% in the assay on U251 CNS; 106% in the assay on PC-3 prostate; 98.9% in the assay with SK-MEL-5 melanoma. The growth is 99.6% in the assay with UACC-62 melanoma (10 µM unless noted); 98.3% with LOX IMVI melanoma; 125% in the assay on SK-MEL-28 melanoma; 2.9% (active) in the assay with SK-MEL-2 melanoma; 119% in the assay on EKVX NSCLC; 108% in the assay with SN12C renal. Also, the growth with UO-31 renal is 70.7%; in the assay on TK-10 renal (10 µM unless noted), 107%; with ACHN renal, 103%; in the assay on CAKI-1 renal, 114%; with A498 renal, 95.8%; in the assay on CCRF-CEM leukemia it was 77.1%. For the same compound, the growth with MOLT-4 leukemia was 145%; with SR leukemia, 133%.
